# Reference: PubChem BioAssay AID492998 (Southern Research Specialized Biocontainment Screening …, 2010)
# Hit rate of the full screen: of about 2,300 compounds, about 550 (24%) were called active. How the calls were made is not given here. The list is a sample of the results. Entries with a potency or affinity are not part of this list.
# Test: Vero E6 cell cytotoxicity, dose response, cytotoxicity control for non-replicating M. tuberculosis project, secondary assay (AID 492998)
# Conditions: series mostly up to 20 µM
row,Compound,outcome
1,c1ccc(OCc2nnc3sc(-c4cccs4)nn23)cc1,inactive
2,CCOC(=O)c1cc([N+](=O)[O-])c([N+](=O)[O-])cc1NC(C)=O,inactive
3,O=C(c1ccc([N+](=O)[O-])o1)N1CCN(c2nc3ccc(F)cc3s2)CC1,inactive
4,COc1cc2c(cc1OC)CN(C(=O)c1ccc([N+](=O)[O-])o1)CC2,inactive
5,CC1(CCc2ccc3c(c2)OCO3)NC(=O)c2ccccc2N1 (stereo not drawn),inactive
6,COc1ccccc1-c1cc(SC)c(C#N)c(=O)o1,inactive
7,COc1ccccc1-c1nnc(-c2ccc(C)cc2)o1,inactive
8,CCc1ccc(NC(=O)CCc2ccc(C)o2)cc1,inactive
9,O=S(=O)(NCc1cccnc1)c1ccc(Cl)c(Cl)c1Cl,inactive
10,CC1CCCN(CCCOc2ccc([N+](=O)[O-])cc2)C1 (stereo not drawn),inactive
11,Cc1ccccc1OCCNc1cc(N2CC(C)NC(C)C2)ccc1[N+](=O)[O-] (stereo not drawn),inactive
12,S=c1[nH]c2ccccc2o1,inactive
13,CCOc1ccc(OC(=O)c2ccc3c(=O)n4c(nc3c2)CCC4)cc1,inactive
14,O=Cc1c(NCc2ccco2)nc2ccccn2c1=O,inactive
15,CC(C)Oc1ccc(CNC(=O)Oc2ccccc2)cc1,inactive
16,CCCOc1ccc(N2CC(C(=O)Nc3ccccc3F)CC2=O)cc1 (stereo not drawn),inactive
17,CCOC(=O)Cn1c2ccc(F)cc2c2nc(C)sc21,inactive
18,Cc1cccc(NC(=O)c2cc3ccccc3o2)c1,inactive
19,CC(C)(C)NC(=O)C(=O)NNC(=O)c1ccc(C(C)(C)C)cc1,inactive
20,CCOC(=O)c1nc2sc3c(c2c(=O)[nH]1)CCC(C)C3 (stereo not drawn),inactive
21,COc1ccc(OCC(=O)Nc2ccc(N3CCN(C(=O)c4ccco4)CC3)cc2)cc1,inactive
22,O=C(CCN1C(=O)S/C(=C\c2ccc(F)cc2)C1=O)Nc1ccc(C(=O)O)c(O)c1,inactive
23,CC(=O)c1cccc(NC(=O)C2COc3ccccc3O2)c1 (stereo not drawn),inactive
24,Cc1ccc(CNCc2cc(Cl)ccc2O)cc1,inactive
25,O=C(CCCOc1ccccc1)OCn1nnc2ccccc2c1=O,inactive
26,O=C(NCc1ccccc1)c1cc2ccccc2oc1=O,inactive

row,Compound,outcome
1,CCC/C(=N\NC(=O)c1ccco1)c1ccc(Cl)s1,inactive
2,O=C(Nc1nccs1)c1ccc(Br)cc1,inactive
3,C/C(=C\C(=O)c1ccc(Br)cc1)NNC(=O)c1ccccc1,inactive
4,COc1cc(C=O)ccc1OCCCCOc1ccccc1[N+](=O)[O-],inactive
5,CCOC(=O)c1cc(-c2c(Cl)cccc2Cl)no1,inactive
6,c1ccc(Cn2c(SCCN3CCOCC3)nnc2-c2cccnc2)cc1,inactive
7,O=C(O)c1ccc(CN2C(=O)CSC2=S)cc1,inactive
8,COc1ccc(CN=C2NN=C(c3ccc(Cl)cc3)CS2)cc1,inactive
9,O=C(O)CCCCCN1C(=O)CSC1=S,inactive
10,O=C1NC(Cc2c[nH]c3ccccc23)C(=O)N1CCOc1ccccc1 (stereo not drawn),inactive
11,CCOc1ccc(/C=N/OCC(=O)Nc2ccc3c(c2)OCO3)cc1,inactive
12,COc1cccc(OCC(=O)NNC(=O)c2cccs2)c1,inactive
13,CCC(=O)N/N=C/c1ccc(-c2ccc(Cl)cc2)o1,inactive
14,Cc1ccc(CO/N=C/c2c(O)cc(C)oc2=O)cc1,inactive
15,Cc1ccc(NC(=O)C2COc3ccccc3O2)nc1 (stereo not drawn),inactive
16,O=C1NC(=S)S/C1=C\c1ccc(SCc2ccco2)o1,inactive
17,O=C(C/C=N\OCc1ccc([N+](=O)[O-])cc1)Nc1ccccc1,inactive
18,C/C(=N\Nc1nc2ccccc2[nH]1)c1ccc(N2CCOCC2)cc1,inactive
19,CCCc1cc(=O)n2[nH]c(C)c(-c3ccccc3)c2n1,inactive
20,CC(C)[C@H](NC(=O)c1ccc(Br)cc1)C(=O)NC1CCCCC1,inactive
21,O=C(c1cc([N+](=O)[O-])cc([N+](=O)[O-])c1)N(Cc1nnc(-c2ccccc2Cl)o1)C1CC1,inactive
22,CC(=O)N1CCN(C(=O)CC2OC(=O)c3ccccc32)CC1 (stereo not drawn),inactive
23,Cc1c(Cl)cccc1-c1ccc(CNCc2ccccn2)o1,inactive
24,Cc1ccsc1C(=O)OCC(=O)NCCC1=CCCCC1,inactive
25,COCCn1c(C)cc(C(=O)COC(=O)c2ccc(Br)o2)c1C,inactive
26,COc1cc(/C=C2/C(=O)NN(c3cccc(F)c3)C2=O)ccc1OC(=O)c1ccco1,inactive

row,Compound,outcome
1,CC(C)(C)OC(=O)N/N=C\c1ccc([N+](=O)[O-])s1,inactive
2,O=C(Nc1ccc(Cl)c(Cl)c1)O/N=C/c1ccncc1,inactive
3,CCCCN(C/C=C/c1ccccc1OC)Cc1ccccc1,inactive
4,CCCOC(=O)c1ccc(NC(=O)c2ccc(Br)o2)cc1,inactive
5,COc1ccc(-c2nc(C=O)cs2)cc1,inactive
6,Cc1cccc(NC(=O)COc2ccc(Br)cc2)n1,inactive
7,COc1cccc(NC(=O)c2cc3ccccc3oc2=O)c1,inactive
8,Cc1ccc(C(=O)c2cncc(Br)c2)cc1,inactive
9,CC(=O)Oc1ccc(/C=C2\N=C(C3CCCCC3)OC2=O)cc1,inactive
10,CCCCOc1ccc(-c2nnn(C(C)C(=O)OCC)n2)cc1 (stereo not drawn),inactive
11,Clc1ccc(N=c2ssnc2Cl)nc1,inactive
12,COc1ccccc1N1CCN(C(=O)c2ccc([N+](=O)[O-])s2)CC1,inactive
13,Cc1ccccc1N1CCN(Cc2ccc([N+](=O)[O-])o2)CC1,inactive
14,O=[N+]([O-])c1ccc(CN2CCN(c3ccccc3Cl)CC2)o1,inactive
15,O=C(c1ccc([N+](=O)[O-])s1)N1CCN(c2cccc(Cl)c2)CC1,inactive
16,CCOC(=O)COc1ccc2c(=O)c(-c3ccccc3OC)coc2c1,inactive
17,COc1ccc(OCCOC(=O)CCS(=O)(=O)c2ccc(C)cc2)cc1,inactive
18,C=CCN(CC=C)CC(=O)Nc1ccc(S(N)(=O)=O)cc1,inactive
19,O=C1N/C(=N\c2ccccn2)SC1Cc1ccc(Cl)cc1 (stereo not drawn),inactive
20,COc1ccc(OCCSc2nnc(Cc3cccc4ccccc34)n2N)cc1,inactive
21,CC1=CC2=NC(=O)/C(=C\c3ccc(OC(=O)c4ccco4)cc3)C(=N)N2O1,inactive
22,Cn1[nH]c(-c2ccccc2)c(/C=N/O)c1=O,inactive
23,CS/C(Nc1cc(Cl)ccc1Cl)=C(/C#N)C(=O)c1ccco1,inactive
24,COc1ccc(N2C(=O)C(F)(F)C2c2cccc(F)c2)cc1 (stereo not drawn),inactive
25,O=C(NN=C(Cc1ccccc1)Cc1ccccc1)c1ccncc1,inactive
26,O=C(N/N=C/C=C/c1ccccc1)c1ccncc1,inactive
